Experimental data taken from PubChem BioAssay (NCI).
The panel holds about 83,000 compounds, 20% with a hit somewhere; the sample as a whole holds those more often.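 The test compound was applied at a single concentration to cells in 96-well plates for 48 hours, and percent growth was recorded.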 Calls of active or inactive are those of the source. How the source made its calls: active means growth percent below 10; inactive means the rest.

test system: BT-549 breast; assay: NCI-60 one-dose screen, 48 h (100 = growth as untreated, 0 = no growth, -100 = all killed); conditions: 10 µM

SMILES | growth
CCCCOC(OCCCC)c1ccccc1 | 107% (inactive)
O=C(O)c1cccc([N+](=O)[O-])c1O | 93.6% (inactive)
O=C1c2ccccc2C(=O)N1OCc1ccccc1 | 118% (inactive)
C[C@@H](c1ccccc1)[C@@H](C(=O)O)c1ccccc1 | 97.6% (inactive)
CC(=O)OC(OC(C)=O)C1CCCO1 (stereo not given) | 95.8% (inactive)
c1ccc2c(N3CCCCC3)ncnc2c1 | 90.8% (inactive)
S=c1nn[nH]c2ccccc12 | 106% (inactive)
O=[N+]([O-])c1ccc(Sc2ccncn2)c([N+](=O)[O-])c1 | 74.9% (inactive)
O=c1[nH]c(O)c(/C=C2/C=Nc3ccccc32)[nH]1 | 107% (inactive)
CC1OC(Oc2c(-c3ccc(O)c(O)c3)oc3cc(O)cc(O)c3c2=O)C(O)C(O)C1O (stereo not given) | 109% (inactive)
Cc1ccc(O)c(C(=O)c2ccccc2)c1 | 99.1% (inactive)
OCC1OC(OC2C(O)C(CO)OC2(CO)OC2OC(CO)C(O)C(O)C2O)C(O)C(O)C1O (stereo not given) | 105% (inactive)
C[N+](C)(C)C(=O)c1ccccc1 | 101% (inactive)
Cc1cc2ccccc2c(O)c1C#N | 97.6% (inactive)
COc1ncnc2c1cnn2C | 95.4% (inactive)
CC(O)COc1ccc(-c2ccccc2)cc1 (stereo not given) | 104% (inactive)
C1CNC(C2=NCCN2)=N1 | 111% (inactive)
O=[N+]([O-])c1ccc(S(=O)(=O)NN=C2CCCCC2)cc1 | 95.5% (inactive)

SMILES | growth
C[C@]12CC[C@@H]3c4ccc(OCC(=O)O)cc4CC[C@H]3[C@@H]1CCC2=O | 102% (inactive)
Nc1ncnc2[nH]ncc12 | -32.8% (active)
CCCNc1ccc(C2=NCCCN2)cc1 | 90% (inactive)
O=C(N/N=C/c1ccccc1O)Nc1nn[nH]n1 | 111% (inactive)
Cc1ccc(CCCC(=O)O)c(C)c1 | 101% (inactive)
CC(=O)c1cc2c(cc1F)C(C)(C)CCC2(C)C | 101% (inactive)
CN(c1ccccc1)c1ncnc2c1ncn2C | 101% (inactive)
CCCCC1(CC)COC(CCC)OC1 (stereo not given) | 106% (inactive)
COc1cc2c3cc1Oc1c(OC)c(OC)cc4c1C(Cc1ccc(O)c(c1)Oc1ccc(cc1)CC3N(C)CC2)N(C)CC4 (stereo not given) | 32.8% (inactive)
CCC(C#N)(CC)c1ccccc1 | 100% (inactive)
FC(F)(F)c1ccc2c(c1)N(CCCN1CCN(C3CC3)CC1)c1ccccc1S2 | 61% (inactive)
CC1NC(=O)NC1CCCCCC(=O)O (stereo not given) | 105% (inactive)
COS(=O)(=O)c1ccc(Br)cc1 | 113% (inactive)
O=[N+]([O-])c1cccc(N=Nc2ccc(O)cc2O)c1 | 49.8% (inactive)
Cc1cc(OCCO)cc(C)c1Cl | 116% (inactive)
Cc1cc(O)ccc1O | 83.5% (inactive)
CCOc1ccc(Br)cc1/C=N\N=C\c1cc(Br)ccc1OCC | 108% (inactive)
